This note sets out measurements from PubChem BioAssay.

Test [1] is described as follows: Wnt pathway potentiators raising nuclear beta-catenin – imaging, WNT3A-conditioned medium, mouse C2C12, NPC library, primary screen (AID 1117326; in the data active = nuclear beta-catenin stimulation mostly above about 4.2%, no sharp cut-off; inactive = mostly below about 10%). To be noted: stronger effect = higher value.
Test [2] can be described thus: stimulators of insulin release from INS-1E, primary screen, cell-based, 5 mM glucose, NPC library (AID 1117329;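 active = compound raises insulin release from rat beta cells at 5 mM glucose, no numeric limit stated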). To be noted: rat INS-1E insulin secretion, at 10 µM, stronger effect = higher value.
Test [3] is described as follows: growth inhibition of GSK3B-pretreated HCT116 cells – cell-based, CellTiter-Glo, 0.2 to 20 µM (AID 1117336;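 active = compounds lowering colon cancer cell viability after pretreatment blocking the GSK3B kinase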). To be noted: HCT116 viability after GSK3B inhibitor, at 20 µM, stronger effect = higher value.
Test [4] in a line: inhibition of endothelial tube formation, primary screen, imaging, VEGF stimulated, CD31 staining, tube area, NPC library (AID 1117340;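 active = compound that reduces growth-factor-driven endothelial tube area in a mixed cell culture, no cutoff stated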). The following applies: VEGF-stimulated ADSC/ECFC co-culture, at 10 µM, stronger effect = higher value.
Test [5] is described as follows: GLP1 release stimulators, primary, NCI-H716, NPC library (AID 1117341;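 active = compound raises GLP1 secretion from the human gut endocrine cells, with no numeric limit stated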). To be noted: NCI-H716 cells, at 10 µM, stronger effect = higher value.
Test [6] is described as follows: HCT116 colon cancer cell growth inhibition, primary screen, CellTiter-Glo luminescence, NPC library (AID 1117342;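 active = compounds that lower survival of HCT116 colon cancer cells in the luminescence readout, no numeric limit stated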). The following applies: at 20 µM (top of the series).
The nature of test [7]: reduced SW480 viability measured with CellTiter-Glo, NPC library, primary (AID 1117343;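 active = compounds that lower viability of the colon cancer cells in the luminescence readout, with no numeric limit stated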). To be noted: CellTiter-Glo luminescence; at 20 µM (top of the series).
Test [8] in a line: NPC library primary testing for decreased DLD-1 cell viability via CellTiter-Glo (AID 1117346;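 active = compounds that lower survival of DLD-1 colon cancer cells in the luminescence readout, no cutoff given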). The following applies: DLD-1 viability, CellTiter-Glo luminescence; at 20 µM (top of the series).
Test [9] has as its target 6-phosphogluconate dehydrogenase, decarboxylating (Homo sapiens) (UniProt P52209). The test can be described thus: inhibition of human phosphogluconate dehydrogenase – biochemical, recombinant enzyme, NADPH absorbance, primary screen (AID 1159550;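 active = at least 20% inhibition of 6-phosphogluconate dehydrogenase activity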). To be noted: recombinant 6PGD, NADPH absorbance 341 nm; at 10 µM; stronger effect = higher value.
Test [10] in a line: yeast 75Q aggregation reduction – 75Q-TubU reporter (AID 1593). The following applies: Yeast 75Q polyglutamine aggregation reporter.
The nature of test [11]: blockers of cytochrome c efflux from mitochondria – biochemical, purified mitochondria (AID 1603).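 Also: mouse liver mitochondria challenged with calcium chloride; signal normalized to the plate average as 100%.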 The following applies: stronger effect = lower value.
A short description of test [12]: polyglutamine aggregate formation blockers (AID 1604). The following applies: polyglutamine-induced protein aggregation inhibition assay; stronger effect = higher value; tested at 2.5 µM.
The nature of test [13]: EMT-state selective cytotoxicity in co-culture – imaging, PC-3E GFP, TEM4-18 mCherry, primary screen (AID 1345086;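 active = compounds killing one labelled cell type while sparing the other, by normalised counts and ratio limits, not self-fluorescent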;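 as to all read-outs here: cells exposed to compound for 72 h before imaging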;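 as to red/green cell ratio (normalised): normalised mesenchymal count divided by normalised epithelial count so high means epithelial killing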). The following applies: PC-3E GFP / TEM4-18 mCherry co-culture, imaging cell counts, at 1 µM; for red/green cell ratio (normalised): actives lie on both sides.
Test [14] deals with Aerobactin synthetase IucA (Klebsiella pneumoniae hvKP1). The test can be described thus: IucA enzyme inhibition, primary screen, biochemical, Spectrum library (AID 1346200; call rule not given here;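 also: 100% = wells without compound and 0% = wells lacking enzyme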). To be noted: malachite green pyrophosphate, A620, at 8 µM, stronger effect = lower value.
The nature of test [15]: MELAS cybrid and Rieske KO viability enhancers – cell-based, MELAS cybrids, Rieske KO mouse fibroblasts, CellTiter-Glo, primary screen (AID 1508586;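 active = mean z-score across replicates of 1.96 or higher in either the MELAS or the Rieske mutant cell line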;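 also: z relative to plate mean and SD of compound and empty wells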). To be noted: low glucose.
Test [16] addresses NAD(+) hydrolase SARM1 (Homo sapiens) (UniProt Q6SZW1). Briefly: blocking NAD cleavage by SARM1 SAM-TIR – cell lysate, NAD-Glo luminescence (AID 1508614;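 active = compound whose remaining NAD level is above about 45 nM, limit read from the data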;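 also: higher remaining NAD means stronger inhibition of SARM1 NADase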). The following applies: SAM-TIR HEK293T lysate NADase, at 1 µM, stronger effect = higher value.
The target in test [17] is Mitogen-activated protein kinase 7 (Homo sapiens) (UniProt Q13164). The test can be described thus: Gal4-ERK5 driven luciferase induction – cell-based, HTS, primary screen (AID 1508626;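 active = luciferase signal above three times the same-plate solvent-only control wells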;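 also: luciferase driven by Gal4-ERK5 fusion binding five Gal4 sites before minimal TATA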). To be noted: HeLa Gal4-ERK5 transactivation, 18 h, at 5 µM, stronger effect = higher value.
A short description of test [18]: galactose survival enhancers in mitochondrial complex I cybrids – cell-based, galactose medium, ATP luminescence, primary screen (AID 1645843).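 Also: positive z means more ATP and so rescue of galactose-driven cybrid death.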 To be noted: complex I mutant cybrid cells, 72 h, stronger effect = higher value.
Test [19] in a line: viability loss with induced miR-34 in A549 – imaging, A549 dox-inducible miR-34, nuclei and caspase counts, primary screen (AID 1347080;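 active = compounds whose cell count with miR-34 switched on is under 0.7 times the count with it off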). To be noted: A549 miR-34 inducible, Hoechst nuclei count, 48 h.
Where [20] appears, read: measured here: epithelial PC-3E GFP cell survival.
Setting [21] is: measured here: mesenchymal TEM4-18 mCherry cell survival.
[22] abbreviates: MELAS cybrid survival, CellTiter-Glo 48 h, stronger effect = higher value.
Setting [23] is: Rieske KO mouse fibroblast survival, CellTiter-Glo 72 h.

Molecules are shown by their SMILES. Several values for one entry are separate records, joined by “and”; a condition that tells them apart may be missing. Identical values can stand only once. More than one record can exist for a structure, and the calls need not agree. Activity calls are given as the source filed them.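 The calls were made as follows, unless noted: active = z-score of at least 1.8 in each of two replicates, scored against plate mean and spread of sample wells; inactive = the rest.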

Chain of NAD(+) hydrolase SARM1 (Homo sapiens) (Q6SZW1 whole entry, looked up, the tested form may be a part): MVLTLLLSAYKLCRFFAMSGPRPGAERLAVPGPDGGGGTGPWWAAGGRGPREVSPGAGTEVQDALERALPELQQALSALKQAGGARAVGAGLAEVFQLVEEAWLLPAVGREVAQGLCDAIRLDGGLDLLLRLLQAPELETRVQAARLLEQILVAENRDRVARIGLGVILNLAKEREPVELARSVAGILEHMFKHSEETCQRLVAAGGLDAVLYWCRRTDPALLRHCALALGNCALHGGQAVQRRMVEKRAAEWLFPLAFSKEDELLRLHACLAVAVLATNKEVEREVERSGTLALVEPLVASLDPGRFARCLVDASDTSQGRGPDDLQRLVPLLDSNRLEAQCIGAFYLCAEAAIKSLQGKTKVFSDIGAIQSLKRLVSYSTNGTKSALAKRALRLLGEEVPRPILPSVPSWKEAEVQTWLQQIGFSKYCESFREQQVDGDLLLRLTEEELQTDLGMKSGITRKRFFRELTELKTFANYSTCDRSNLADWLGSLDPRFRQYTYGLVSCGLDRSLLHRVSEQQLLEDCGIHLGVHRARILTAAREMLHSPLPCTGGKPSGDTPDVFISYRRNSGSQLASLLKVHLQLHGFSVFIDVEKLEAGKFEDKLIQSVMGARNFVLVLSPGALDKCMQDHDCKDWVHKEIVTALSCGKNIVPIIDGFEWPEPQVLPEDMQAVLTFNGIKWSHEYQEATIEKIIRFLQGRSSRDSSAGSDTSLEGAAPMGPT
Chain of 6-phosphogluconate dehydrogenase, decarboxylating (Homo sapiens) (P52209 whole entry, looked up): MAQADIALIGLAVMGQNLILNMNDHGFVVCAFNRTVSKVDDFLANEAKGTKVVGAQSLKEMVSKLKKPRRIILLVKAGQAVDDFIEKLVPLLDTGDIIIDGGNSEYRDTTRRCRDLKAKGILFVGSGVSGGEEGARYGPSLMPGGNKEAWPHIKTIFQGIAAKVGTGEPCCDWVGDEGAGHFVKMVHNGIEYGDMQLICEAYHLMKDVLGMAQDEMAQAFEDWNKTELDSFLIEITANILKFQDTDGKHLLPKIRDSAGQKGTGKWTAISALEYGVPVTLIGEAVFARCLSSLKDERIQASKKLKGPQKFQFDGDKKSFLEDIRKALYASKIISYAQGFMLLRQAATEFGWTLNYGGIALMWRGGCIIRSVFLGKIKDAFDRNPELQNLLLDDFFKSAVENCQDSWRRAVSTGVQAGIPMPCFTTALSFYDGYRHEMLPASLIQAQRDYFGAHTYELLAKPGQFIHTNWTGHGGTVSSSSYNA
Chain of Mitogen-activated protein kinase 7 (Homo sapiens) (Q13164 whole entry, looked up, the tested form may be a part): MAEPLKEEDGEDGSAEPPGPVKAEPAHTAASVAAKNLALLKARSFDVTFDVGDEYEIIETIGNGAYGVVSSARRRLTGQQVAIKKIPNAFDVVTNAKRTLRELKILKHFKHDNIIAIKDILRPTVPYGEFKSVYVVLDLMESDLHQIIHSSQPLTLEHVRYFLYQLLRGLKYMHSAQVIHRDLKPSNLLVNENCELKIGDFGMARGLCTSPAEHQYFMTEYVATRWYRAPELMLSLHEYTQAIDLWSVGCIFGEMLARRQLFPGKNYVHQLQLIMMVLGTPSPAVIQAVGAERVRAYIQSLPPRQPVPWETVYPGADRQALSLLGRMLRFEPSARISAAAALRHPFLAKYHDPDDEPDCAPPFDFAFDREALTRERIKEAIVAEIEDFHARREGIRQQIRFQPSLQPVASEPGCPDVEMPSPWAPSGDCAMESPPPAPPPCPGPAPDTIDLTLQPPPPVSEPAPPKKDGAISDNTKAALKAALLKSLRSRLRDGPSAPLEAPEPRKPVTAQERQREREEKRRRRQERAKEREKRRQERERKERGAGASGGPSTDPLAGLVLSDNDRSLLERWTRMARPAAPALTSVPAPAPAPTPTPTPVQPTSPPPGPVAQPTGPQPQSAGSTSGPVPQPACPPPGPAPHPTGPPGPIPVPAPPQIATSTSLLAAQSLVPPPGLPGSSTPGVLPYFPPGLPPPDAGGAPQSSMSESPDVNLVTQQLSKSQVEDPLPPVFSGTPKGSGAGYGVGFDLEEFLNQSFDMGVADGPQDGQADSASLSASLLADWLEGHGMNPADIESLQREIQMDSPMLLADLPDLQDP

Turning to `O=[N+]([O-])/N=C1\NCCN1Cc1ccc(Cl)nc1`, the nuclear beta-catenin stimulation is 0.9% (inactive) in [1] (at 10 µM) and 1.2% in test [1] (stimulation, at 2 µM). Besides, the insulin secretion stimulation in test [2] was -1.2% (inactive). Moreover, the viability decrease in [3] was -10.2% (inactive). Besides, in [4], the tube area decrease is -4.1% (inactive). The GLP1 secretion stimulation in test [5] is -2% (inactive). For the same compound, the inhibition of viability in [6] was 9.4% (inactive). The viability decrease (inhibition) is 27.9% (inactive) in test [7] and -0.3% (inactive) in test [8]. Also, the inhibition in test [9] was -7.9% (inactive).
For the compound `O=P1(N(CCCl)CCCl)NCCCO1` (configuration not stated), in test [10], the score was 0.77. Moreover, the cytochrome c release ratio in test [11] worked out at 1. Moreover, the inhibition of aggregation in test [12] was determined as 69.7%. The nuclear beta-catenin stimulation in [1] (at 10 µM) was 1% (inactive); in [1] (stimulation, at 2 µM), 0.9%. Further, in test [2], the insulin secretion stimulation was -1% (inactive). In addition, the viability decrease in test [3] was -1.15% (inactive). Further, the tube area decrease in [4] was 16.1% (inactive). Also, the GLP1 secretion stimulation in test [5] was 1.6% (inactive). Further, the inhibition of viability in test [6] is -24.2% (inactive). Further, the viability decrease (inhibition) was 101% (active) in test [7] and -8.15% (inactive) in test [8]. For the same compound, the inhibition in test [9] was -5.23% (inactive). Moreover, the red/green cell ratio (normalised) in [13] is 1.26 (inactive). Besides, the normalised cell number in test [13] (setting [20]) turned out to be 1.18; in test [13] (setting [21]), 1.48. In test [14], the activity remaining is 120% (inactive). Further, the z-score is 0.187 (inactive) and -0.193 (inactive) in test [15] (setting [22]); -0.0217 and -1.38 in test [15] (setting [23]); 0.055 (inactive) and 0.19 (inactive) and -0.255 (inactive) in test [18]. Besides, in [16], the remaining NAD was 10 nM (inactive). In [17], the luciferase signal is 84 AU (inactive).
As to `O=c1[nH]c2ccccc2n1CCCN1CCC(n2c(=O)[nH]c3cc(Cl)ccc32)CC1`, the nuclear beta-catenin stimulation in test [1] (at 10 µM) is 3.1% (inactive); in [1] (stimulation, at 2 µM), 0.9%. Moreover, the insulin secretion stimulation in test [2] is 41.9% (active). Further, the viability decrease in test [3] was -17.1% (inactive). Moreover, in test [4], the tube area decrease was 12.9% (inactive). In [5], the GLP1 secretion stimulation was 6.8% (inactive). For the same compound, the inhibition of viability in test [6] was 13.1% (inactive). Besides, the viability decrease (inhibition) in test [7] is 13.8% (inactive); in test [8] it was 15.8% (inactive). The inhibition in test [9] is 2.55% (inactive). Besides, the red/green cell ratio (normalised) in test [13] was 1.2 (inactive). The figures for the normalised cell number in [13] (setting [20]) and in [13] (setting [21]) were 0.91 and 1.1, respectively. Further, in test [14], the activity remaining is 117% (inactive). The z-score in [15] (setting [22]) is -0.488 (inactive) and -0.032 (inactive) and 1.25 (inactive); in test [15] (setting [23]), 0.597 and -0.334 and 1.01; in [18] it was -0.92 (inactive) and -0.455 (inactive) and -0.075 (inactive). Also, in test [16], the remaining NAD was 10 nM (inactive). Besides, the luciferase signal in [17] is 44 AU (inactive).
Turning to `O=C(O)c1nn(Cc2ccc(Cl)cc2Cl)c2ccccc12`, the nuclear beta-catenin stimulation is 1.4% (inactive) in [1] (at 10 µM) and 4.8% in test [1] (stimulation, at 2 µM). In addition, the insulin secretion stimulation in test [2] was 4.2% (inactive). For the same compound, the viability decrease in [3] is 31.1% (inactive). Besides, the tube area decrease in test [4] was -29.5% (inactive). Moreover, in [5], the GLP1 secretion stimulation is 4.9% (inactive). In test [6], the inhibition of viability is 19.6% (inactive). The values for the viability decrease (inhibition) in test [7] and in [8] were 24.5% (inactive) and 3.6% (inactive), respectively. The inhibition in test [9] was 4.63% (inactive). Moreover, the red/green cell ratio (normalised) in test [13] is 0.98 (inactive). For the same compound, the normalised cell number in test [13] (setting [20]) was 0.85; in test [13] (setting [21]), 0.83. The fold change was 1.1 (inactive) and 0.951 (inactive) and 0.966 (inactive) in test [19] (stronger effect = lower value); 0.953 and 0.659 and 0.627 in test [19] (measured here: relative caspase fold change +Dox/-Dox). The cell count in test [19] (measured here: total cells with miR-34 induction, stronger effect = lower value) was 10200 and 7460 and 7860; in test [19] (measured here: total cells without miR-34 induction), 9270 and 7840 and 8130. For the same compound, the z-score in [15] (setting [22]) is -0.0995 (inactive); in [15] (setting [23]), -0.0829; in test [18] it was 2.35 (active) and 0.985 (inactive). Moreover, the remaining NAD in test [16] is 10 nM (inactive).
